# IDE act = IDE (human) activation, cell-based | HEK cells, FAbeta-B cleavage, fluorescence polarization; 0% vehicle, 100% cell-free pure enzyme wells | activation, % at 5.96 µM | hit rate 0.073% among 340,000;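 active = activation above the mean of all tested compounds plus 3 SD, set per screening campaign, cut at about 17% in these data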
# Target sequence (P14735 whole entry, looked up): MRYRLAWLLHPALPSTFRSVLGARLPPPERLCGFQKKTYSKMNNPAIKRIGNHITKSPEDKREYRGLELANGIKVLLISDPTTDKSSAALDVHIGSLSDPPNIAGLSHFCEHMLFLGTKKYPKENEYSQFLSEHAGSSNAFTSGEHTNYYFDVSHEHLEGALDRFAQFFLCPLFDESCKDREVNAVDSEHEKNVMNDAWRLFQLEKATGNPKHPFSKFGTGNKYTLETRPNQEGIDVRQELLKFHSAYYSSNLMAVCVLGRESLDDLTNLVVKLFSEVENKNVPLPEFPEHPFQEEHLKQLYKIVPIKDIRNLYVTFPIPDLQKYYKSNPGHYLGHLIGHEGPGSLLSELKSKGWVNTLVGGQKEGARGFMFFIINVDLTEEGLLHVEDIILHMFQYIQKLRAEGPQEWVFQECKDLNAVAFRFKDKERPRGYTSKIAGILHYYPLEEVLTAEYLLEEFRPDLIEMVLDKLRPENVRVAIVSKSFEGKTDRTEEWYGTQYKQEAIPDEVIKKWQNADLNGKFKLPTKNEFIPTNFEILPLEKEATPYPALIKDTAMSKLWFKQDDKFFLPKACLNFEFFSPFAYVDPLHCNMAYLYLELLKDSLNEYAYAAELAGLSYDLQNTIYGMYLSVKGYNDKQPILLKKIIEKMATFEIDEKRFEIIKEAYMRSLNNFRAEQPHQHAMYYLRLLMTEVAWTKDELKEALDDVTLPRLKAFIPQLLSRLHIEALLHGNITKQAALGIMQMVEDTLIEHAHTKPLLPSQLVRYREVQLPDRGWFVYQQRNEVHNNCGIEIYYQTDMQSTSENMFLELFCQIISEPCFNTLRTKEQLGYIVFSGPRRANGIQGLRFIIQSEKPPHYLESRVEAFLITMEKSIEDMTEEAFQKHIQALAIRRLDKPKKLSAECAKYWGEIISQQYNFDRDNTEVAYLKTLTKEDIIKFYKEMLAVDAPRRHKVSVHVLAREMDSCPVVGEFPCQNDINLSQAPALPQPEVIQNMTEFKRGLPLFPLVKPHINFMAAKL
# CRFBP-R2 agonist = agonists of human CRF-binding protein/CRF-R2 receptor complex. HEK293 CRF-R2/CRF-BP, calcium dye fluorescence (FLIPR); percent of saturating CRF peptide response. activation, % at 13.2 µM. hit rate 0.46% among 350,000. AID 588473;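 active = activation of at least 50%, plus an integration ratio under a set limit after plate pattern correction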;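 also: plate controls were neutral control wells without compound for no effect and CRF at EC100 for full effect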
# IDE inh = inhibitors of human insulin-degrading enzyme in cells. HEK cells, FAbetaB cleavage, fluorescence polarization. inhibition, % at 5.59 µM. hit rate 0.41% among 320,000. AID 434962;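 active = percent inhibition above the average of all tested compounds plus 3 SD, set per screening campaign, cut at about 16% in these data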;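 also: IDE supplied by intact live HEK cells; FP after avidin binding of uncleaved biotin substrate so inhibition keeps polarization high; 0% = DMSO wells and 100% = 60 µM reference IDE inhibitor Ii1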
# cardiac RTF act = cardiac RTF calcium sensitization; hit rate 0.24% among 340,000; AID 493008; IANBD-labeled TnC RTF fluorescence at EC20 calcium; 0% EC20 calcium, 100% full calcium; activation, % at 7.2 µM; P19429+P45379;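 active = activation above the mean over all tested compounds plus 3 SD, cut at about 30% in these data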;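 also: rise in fluorescence read as greater calcium sensitivity of cardiac thin filaments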
# CRFBP-R2 block = CRF-BP/CRF-R2 complex antagonism. HEK293 CRF-R2/CRF-BP, CRF-induced calcium fluorescence. inhibition, % at 11.8 µM. hit rate 0.59% among 350,000;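 active = inhibition of the ligand-induced calcium signal above about 50% at the single tested concentration, limit read from the data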
# Cardiac RTF inh = cardiac RTF calcium desensitization; inhibition, % at 7.15 µM; hit rate 0.12% among 340,000; IANBD-labeled cardiac RTF, Ca2+ fluorescence;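 active = inhibition above the mean inhibition of all tested compounds plus 3 SD, cut at about 17% in these data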;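 also: assay run at fixed EC70 calcium of 1.6 mM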
# The depositor's hits bear a star; i = inactive; / = no result shown. An excerpt weighted towards active compounds, which were near 1.5% of everything screened.
SMILES,IDE act,CRFBP-R2 agonist,IDE inh,cardiac RTF act,CRFBP-R2 block,Cardiac RTF inh
CCN(CC)CCCNC(=O)Cn1cnc2sc(C)c(S(=O)(=O)N3CCC(C)CC3)c2c1=O,5.7,-0.6,-2.8,-0.3,2.8,-2.1
COc1ccc2c(c1)c(C(=O)N/N=C/c1cccc(Br)c1)c(C)n2C,-6.3,1.7,17.5*,3.5,-39.0,-4.3
O=C1CCN2C=Nc3cccc4ccc1c2c34,41.1*,597.8,-20.8,703.0*,-334.1,i
COC(=O)c1c(C)[nH]c(O)c1C=Nc1ccc(C(C)C)cc1,2.0,126.3*,4.2,10.6,-141.5,-25.5
CC1(C)N=C(N)N=C(N)N1c1cccc(C#N)c1,1.3,-2.5,/,1.1,-8.7,-15.7
O=C(CCl)N1c2ccccc2Oc2ccc3ccccc3c21,-5.3,40.7,/,225.6*,-88.2,-295.2
CC(C)n1cc(CN2CCC(Oc3ccc(C(=O)N4CCCC4)cc3)CC2)cn1,3.1,0.6,-0.2,0.3,-19.0,1.0
CC(=O)N1CCc2ccc(S(=O)(=O)N3CC(C)OC(C)C3)cc21 (centres undefined),3.8,0.6,-3.4,-0.4,1.6,4.9
COc1ccc(C)cc1NC(=O)CN1CCN(S(=O)(=O)c2ccc3ccccc3c2)CC1,0.1,6.2,-1.5,-1.0,-27.5,-8.2
Cc1ccc(C2(C)CC(C)(C)N(C(=O)CSc3nnc(C)s3)c3ccccc32)cc1 (centres undefined),4.3,-2.3,6.6,-9.0,114.7*,-5.4
O=c1c2cc(Br)ccc2nc(-c2cccc(C(F)(F)F)c2)n1O,3.2,148.4*,3.5,-0.7,33.0,-11.3
C=CCN(C(=O)CCC(=O)Nc1cc(C)on1)C(C(=O)NC1CCCC1)c1ccc(C)cc1 (centres undefined),-0.4,-2.0,2.8,-3.6,0.0,-6.6
O=C(Nc1cc(S(=O)(=O)N2CCCCC2)ccc1N1CCCCC1)C1CC1,5.5,1.3,9.1,-1.0,103.3*,-0.4
Nc1nc(F)nc2c1ncn2[C@@H]1O[C@H](CO)[C@@H](O)[C@@H]1O,7.9,-1.4,-0.9,-2.0,50.2*,13.8
CCN(C(=O)c1ccccc1)c1ccc([N+](=O)[O-])cc1,-2.5,-3.7,-2.0,0.3,-4.6,-1.1
COCCNC(=S)N1CCc2cc(OC)c(OC)cc2C1COc1cc(C)cc(C)c1 (centres undefined),0.1,0.4,-0.8,4.3,86.4*,-14.3
O=c1c2cc(Br)ccc2nc(-c2ccc([N+](=O)[O-])cc2)n1O,2.1,100.6*,1.8,2.0,12.3,-6.7
CC(C)c1cc(=O)oc2c3c4c(cc12)CCCN4CCC3,0.8,7.8,1.8,7.3,-3.0,-17.6
COc1ccc(Cl)cc1Nc1nc(NCCO)nc(N2CCCC2)n1,-2.0,1.4,-3.4,-5.5,-24.8,1.4
Cc1onc(-c2c(F)cccc2Cl)c1C(=O)N1CCN(c2ncc(Br)cn2)CC1,9.1,0.4,6.9,-1.0,73.8*,4.5
Cc1ccc(S(=O)(=O)NN=Cc2c(O)ccc3ccccc23)cc1,/,-1.4,/,/,56.0*,/
Cc1cc(N2CCN(C)CC2)nc2ccc(NC(=O)CCC(=O)NCCCOC(C)C)cc12,2.2,-1.7,-3.4,2.6,51.1*,-2.0
CCN(CC(=O)Nc1c(F)cccc1F)C(=O)c1ccc(S(=O)(=O)N2CCC(C)CC2)cc1,2.9,-1.2,0.3,2.0,121.9*,0.0
CCn1ncc(C(=O)Nc2ccc([N+](=O)[O-])cc2OC)c1C,6.8,2.1,2.6,-6.8,51.1*,1.8
CCOc1c(OC(C)=O)ccc(/C=C/c2ccc3cccc(OC(C)=O)c3n2)c1[N+](=O)[O-],6.8,-0.8,-6.3,-0.1,0.9,-4.0
SMILES,IDE act,CRFBP-R2 agonist,IDE inh,cardiac RTF act,CRFBP-R2 block,Cardiac RTF inh
Cc1cc(C2C(C#N)=C(N)SC(N)=C2C#N)c(C)s1,-16.5,104.0*,11.9,41.1*,-84.9,-96.1
N#Cc1ccc(C(=O)Nc2ccc3ccccc3c2)cc1,-3.7,0.0,10.0,2.2,-14.9,7.2
O=C(NCc1n[nH]c(=O)c2ccccc12)C1CC(=O)N(c2ccccc2)C1 (centres undefined),3.7,0.0,5.1,-0.8,-1.3,-5.2
C[C@H](CO)N1C[C@H](C)[C@@H](CN(C)Cc2ccc(C(=O)O)cc2)Oc2c(cccc2N(C)C)C1=O,2.9,0.8,-1.9,7.0,0.2,-5.1
CCOC(=O)c1cc(N2CCCCC2)nc2ccccc12,-5.1,0.0,/,0.6,-20.5,-1.0
Cc1cc(C)c(S(=O)(=O)ON2C(=O)c3ccccc3C2=O)cc1C,2.3,3.0,-3.9,4.7,12.1,-4.5
COc1ccccc1N1CCN(C(=O)Nc2cccc(Cl)c2)CC1,2.3,-2.6,2.4,-3.5,-37.0,1.2
O=C(CNc1ccccc1N1CCCC1=O)Nc1cc(C(F)(F)F)ccc1-n1cncn1,1.6,0.6,/,0.4,-3.3,0.4
COC(=O)COc1ccc(Oc2nc(SC)nc(N(C)C)n2)nn1,1.6,55.4*,0.0,6.1,-54.5,-8.6
C#CCOCCOCCOCCNc1nc(N2CCN(C(=O)CCCCCCCCCCNC(=O)[C@H](CO)n3cc(CCCSC)nn3)CC2)nc(N2CCN(C(=O)CCCCCCCCCCNC(=O)[C@H](CCCCN)n3cc(CCO)nn3)CC2)n1,22.2*,3.9,5.4,-0.4,-18.9,-3.5
Cc1ccc(S(=O)(=O)/N=C(/Nc2ccc([N+](=O)[O-])cc2[N+](=O)[O-])c2ccccc2)cc1,2.9,0.9,-0.1,-4.7,66.9*,-8.6
CC(NC(=O)CC(c1ccccc1)c1cc(Cl)ccc1O)c1ccccc1 (centres undefined),3.9,-2.1,1.4,-0.9,52.5*,-1.5
O=C(NCc1ccccc1)c1ccc(Cl)cc1,/,-1.5,-1.1,/,85.8*,/
Cc1ccc(F)cc1NC(=O)N1CCN(c2ccnc3cc(Cl)ccc23)CC1,-30.5,0.3,15.4,1.3,0.9,-7.1
O=C(CCN1C(=O)/C(=C\c2ccccc2F)SC1=S)N1CCOCC1,/,1.1,/,/,14.3,/
Cc1nc(N)sc1-c1csc(N(C)c2ccc(O)cc2)n1,4.9,-1.5,-2.0,-4.1,51.3*,3.0

# Bioassay records: PubChem BioAssay, several laboratories
